Measured values from PubChem BioAssay (NCATS).
Inconclusive results are not listed. The source made the active and inactive calls. Unless noted, calls follow the shape of the dose curve; as a rule, active = well fitted curve in the direction sought with a large enough effect; inconclusive = small, poorly fitted or top-dose-only effect, or another doubt; inactive = no such curve, though single readings can be large; an effect the other way counts as inactive or inconclusive.

Experiments:
[1] = test system: HIV-1 nucleocapsid protein NCp7 (binding to TG oligonucleotide); experiment: HIV Nucleocapsid (AID 346; call rule not given here;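 also: potency is read from the fitted curve at half-maximal effect; potency is for inhibitors that block NC binding and lower polarization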); settings: HIV-1 NC / fluorescein-TGTGTGTG probe, fluorescence polarization
How it was run: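 Fluorescence polarization readout: labelled TG4xF oligo (10 nM) with 100 nM nucleocapsid protein, high-salt (250mM NaCl) Hepes pH 7.5 buffer containing zinc and fresh reducing agents. Compounds added by pin tool; incubation 1 hr, room temperature.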

[2] = AP1 Signaling Pathway (AID 357; active = well fitted curve in either direction with a large enough effect, not every such curve was filed as active; also: % is scaled to controls: 0 for no effect and ±100 for the full control effect)
How it was run: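 Read-out was the 460nm/530nm emission ratio (excitation 405nm) after CCF4 loading for 2.5 hours at room temperature. Cells carried an AP-1-driven beta-lactamase reporter, were stimulated with EC50 EGF plus compound for 5 hours, and AC50 values came from titrations.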

[3] = Stat Signaling Pathway (AID 446; active = well fitted curve in either direction with a large enough effect, not every such curve was filed as active;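 also: ME-180 cervical cancer cells given 40 pM IL-6 alongside compound; SIE-controlled beta-lactamase reporter measured as 460/530 nm FRET emission ratio; % is scaled to controls: 0 for no effect and ±100 for the full control effect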)
How it was run: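 Overnight-plated ME-180 cells bearing a STAT Inducible Element beta-lactamase reporter; 5 h co-exposure to compound and 40 pM IL-6; values normalized to 300 pM IL-6 and 125 nM JAK inhibitor controls.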

[4] = biological target: Glucocorticoid receptor (Homo sapiens) (UniProt P04150); experiment: GR-EFC Redistribution (AID 451; calls by dose curve; also: potency is read from the fitted curve at half-maximal effect); settings: CHO-K1 GR-EFC translocation, beta-gal luminescence, 2 h
Chain of Glucocorticoid receptor (Homo sapiens) (P04150 whole entry, looked up, the tested form may be a part): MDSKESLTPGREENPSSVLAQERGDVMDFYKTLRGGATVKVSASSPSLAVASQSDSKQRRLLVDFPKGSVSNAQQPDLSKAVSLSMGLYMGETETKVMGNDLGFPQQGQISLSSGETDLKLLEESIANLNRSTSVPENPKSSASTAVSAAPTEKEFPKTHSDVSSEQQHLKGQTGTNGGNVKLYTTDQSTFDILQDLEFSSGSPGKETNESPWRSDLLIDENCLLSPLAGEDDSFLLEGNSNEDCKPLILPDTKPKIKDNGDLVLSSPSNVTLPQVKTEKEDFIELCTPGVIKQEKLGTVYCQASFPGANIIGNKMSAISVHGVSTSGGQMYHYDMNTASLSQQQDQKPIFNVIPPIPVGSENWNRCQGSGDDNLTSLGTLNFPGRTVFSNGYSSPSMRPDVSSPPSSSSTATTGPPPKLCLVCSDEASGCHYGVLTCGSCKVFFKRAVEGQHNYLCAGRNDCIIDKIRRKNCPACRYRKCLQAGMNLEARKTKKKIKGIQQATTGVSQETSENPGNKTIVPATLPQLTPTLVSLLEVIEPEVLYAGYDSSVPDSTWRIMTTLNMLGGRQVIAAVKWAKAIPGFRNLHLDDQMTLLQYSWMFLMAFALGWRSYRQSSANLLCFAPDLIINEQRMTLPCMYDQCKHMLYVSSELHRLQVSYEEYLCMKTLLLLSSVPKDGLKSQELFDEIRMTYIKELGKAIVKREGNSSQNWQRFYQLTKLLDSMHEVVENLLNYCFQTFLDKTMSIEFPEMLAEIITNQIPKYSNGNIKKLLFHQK
How it was run: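 CHO-K1 cells expressing nuclear EA and GR-ED fragments of b-gal; compounds titrated up to 46 uM final, 2 h at 37 C. GR nuclear translocation read as complemented b-gal luminescence after 1 h RT detection.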

[5] = biological target: Mitogen-activated protein kinase 10 (Mus musculus) (UniProt Q61831); experiment: JNK3 AlphaScreen Assay (AID 530; active = well fitted curve in either direction with a large enough effect, not every such curve was filed as active;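 also: kinase came from lysate of stimulated human HepG2 cells; signal reports phosphorylation of biotinylated GST-cJun 1-79 at Ser73 with 10 µM ATP; % is scaled to controls: 0 for no effect and ±100 for the full control effect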)
How it was run: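 HepG2 lysate (IL-1b/TNFa pre-activated) + biotin-GST-cJun 1-79 + anti-pSer73 cJun; cpd titration, 15 min RT; ATP 10 uM start; Tris pH 7.6, MgCl2, DTT, vanadate; beads in EDTA buffer; AlphaScreen.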

[6] = biological target: 3',5'-cyclic-AMP phosphodiesterase 4B (Homo sapiens) (UniProt Q07343); experiment: qHTS Assay for Inhibitors of PDE-IV (AID 607; active = well fitted activation curve with a large enough effect in the main read-out, with a control signal flat, not every such curve was filed as active; also: % of control where 0% means no effect)
Chain of 3',5'-cyclic-AMP phosphodiesterase 4B (Homo sapiens) (Q07343 whole entry, looked up): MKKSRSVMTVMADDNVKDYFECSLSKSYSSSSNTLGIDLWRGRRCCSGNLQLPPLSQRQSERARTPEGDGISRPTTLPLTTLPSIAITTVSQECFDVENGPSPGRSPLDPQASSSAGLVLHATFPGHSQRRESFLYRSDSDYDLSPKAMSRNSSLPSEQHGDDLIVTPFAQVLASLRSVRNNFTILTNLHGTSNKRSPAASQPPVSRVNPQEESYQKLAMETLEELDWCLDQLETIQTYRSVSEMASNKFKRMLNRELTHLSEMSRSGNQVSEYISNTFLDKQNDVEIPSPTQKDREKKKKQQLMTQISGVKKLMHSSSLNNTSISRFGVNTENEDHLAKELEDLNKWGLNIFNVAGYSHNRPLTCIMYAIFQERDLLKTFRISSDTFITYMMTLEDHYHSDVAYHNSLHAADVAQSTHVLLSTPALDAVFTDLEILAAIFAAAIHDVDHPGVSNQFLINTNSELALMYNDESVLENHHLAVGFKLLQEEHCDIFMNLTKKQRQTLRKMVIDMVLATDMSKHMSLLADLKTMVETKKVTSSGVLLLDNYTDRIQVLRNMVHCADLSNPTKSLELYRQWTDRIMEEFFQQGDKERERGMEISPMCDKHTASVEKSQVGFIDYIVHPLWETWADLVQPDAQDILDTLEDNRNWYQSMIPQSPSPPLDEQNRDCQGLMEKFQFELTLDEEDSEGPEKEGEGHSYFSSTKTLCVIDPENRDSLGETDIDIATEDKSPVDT
How it was run: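 Live HEK293 cells with a modified cyclic nucleotide-gated (CNG) channel report intracellular cAMP via membrane-potential dye fluorescence (ex 535/em 590 nm). Endogenous PDE-IV was targeted. Compounds were tested at up to 22.9 uM final; RO 20-1724 100 uM served as control.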

[7] = biological target: Cytochrome P450 3A4 (Homo sapiens) (UniProt P08684); experiment: qHTS Assay for Inhibitors and Substrates of Cytochrome P450 3A4 (AID 884); also: % is scaled to controls: 0 for no effect and ±100 for the full control effect; nearly all actives have a fitted effect of over 50% in size
Chain of Cytochrome P450 3A4 (Homo sapiens) (P08684 whole entry, looked up): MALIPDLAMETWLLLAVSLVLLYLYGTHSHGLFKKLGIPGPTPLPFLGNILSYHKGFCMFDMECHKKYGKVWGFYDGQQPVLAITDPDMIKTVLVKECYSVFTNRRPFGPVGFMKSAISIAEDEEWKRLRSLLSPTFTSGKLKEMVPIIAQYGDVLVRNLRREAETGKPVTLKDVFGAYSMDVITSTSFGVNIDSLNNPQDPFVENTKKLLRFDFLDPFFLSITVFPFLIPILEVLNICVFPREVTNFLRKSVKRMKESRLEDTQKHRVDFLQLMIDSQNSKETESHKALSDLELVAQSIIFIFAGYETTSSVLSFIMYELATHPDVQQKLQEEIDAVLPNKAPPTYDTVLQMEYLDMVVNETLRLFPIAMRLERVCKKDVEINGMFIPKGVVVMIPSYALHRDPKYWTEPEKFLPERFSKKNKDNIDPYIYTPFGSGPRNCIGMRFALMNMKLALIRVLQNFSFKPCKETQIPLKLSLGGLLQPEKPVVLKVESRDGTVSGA
How it was run: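 Luminescent readout of luciferin produced by CYP3A4 (20 nM) dealkylation of Luciferin-PPXE, 25 uM (its KM). NADPH-driven reaction ran 60 min at RT after 10 min compound preincubation; data scaled to 57 uM ketoconazole as 100% inhibition.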

[8] = biological target: Cytochrome P450 3A4 (Homo sapiens) (UniProt P08684); experiment: qHTS Assay for Activators of Cytochrome P450 3A4 (AID 885); also: nearly all actives have a fitted effect of over 65% in size; also: potency is read from the fitted curve at half-maximal effect
How it was run: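 Using 20nM recombinant human CYP3A4 in potassium phosphate (200mM), substrate Luciferin-PPXE at 25uM, luminescent luciferin detection followed a 60-min RT NADPH reaction; data scaled to 57 uM ketoconazole.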

[9] = qHTS Assay for Lipid Storage Modulators (AID 1519; calls by dose curve); settings: Drosophila S3 cells, BODIPY lipid droplet/cell ratio, laser cytometry, cells loaded with oleic acid; for activity change, negative = inhibition: at 57.5 µM (top of the series)
How it was run: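 Cells seeded at 5,000 per well were treated with compounds over a concentration series and loaded with oleic acid (400 uM, as added). Lipid droplet fluorescence (488 nm excitation, 500-530 nm channel) was read by laser-scanning cytometry and normalized to 20 uM Triacsin C.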

[10] = Primary qHTS for small molecule stabilizers of the endoplasmic reticulum resident proteome: Secreted ER Calcium Modulated Protein (SERCaMP) assay (AID 1508630); also: % is scaled to controls: 0 for no effect and ±100 for the full control effect
How it was run: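 The SH-SY5Y reporter protocol was run at 3 concentrations up to 38.3 uM (primary) or 11 concentrations (follow-up): 16 h compound, 100 nM thapsigargin for 4 h, then extracellular luciferase luminescence.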

[11] = biological target: Lysosomal acid glucosylceramidase (Homo sapiens) (UniProt P04062); experiment: Glucocerebrosidase-p2 (AID 348; in the data active = potency below about 10 µM; also: potency is read from the fitted curve at half-maximal effect); settings: purified GBA, blue fluorogenic substrate, 40 min
How it was run: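 Normal human glucocerebrosidase (0.2 nM) with blue fluorogenic substrate (80 uM final) in citrate/phosphate pH 5.9 with 10mM sodium taurocholate, 0.01% tween-20; 40 min RT, NaOH/glycine stop; fluorescence Ex 365/Em 440; AC50 from a titration from 0.6 nM upwards.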

[12] = biological target: Cytochrome P450 1A2 (Homo sapiens) (UniProt P05177); experiment: p450-cyp1a2 (AID 410; calls by dose curve; also: potency is read from the fitted curve at half-maximal effect)
Chain of Cytochrome P450 1A2 (Homo sapiens) (P05177 whole entry, looked up): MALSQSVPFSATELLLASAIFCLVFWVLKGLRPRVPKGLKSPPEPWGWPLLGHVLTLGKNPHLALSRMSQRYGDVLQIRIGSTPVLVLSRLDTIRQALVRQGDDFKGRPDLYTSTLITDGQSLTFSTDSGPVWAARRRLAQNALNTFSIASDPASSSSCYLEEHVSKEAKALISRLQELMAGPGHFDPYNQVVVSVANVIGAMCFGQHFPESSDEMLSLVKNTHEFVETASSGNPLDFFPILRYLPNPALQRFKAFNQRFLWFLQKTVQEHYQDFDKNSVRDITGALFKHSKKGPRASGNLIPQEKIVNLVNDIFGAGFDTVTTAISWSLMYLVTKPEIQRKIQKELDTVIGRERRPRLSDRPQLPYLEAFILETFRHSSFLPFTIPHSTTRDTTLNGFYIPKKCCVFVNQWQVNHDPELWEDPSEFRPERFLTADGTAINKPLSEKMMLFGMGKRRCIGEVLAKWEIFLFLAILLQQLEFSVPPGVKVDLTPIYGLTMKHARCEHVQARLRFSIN
How it was run: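 20nM CYP1A2, 100uM Luciferin-ME (=Km), 100mM KPO4; cpd 10 min RT; +NADPH regen, 60 min RT; stop/detect 20 min; luminescence. Normalized to furafylline 57 uM = full inhibition.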

[13] = NFAT Signaling Pathway (AID 444; active = well fitted curve in either direction with a large enough effect, not every such curve was filed as active); settings: Jurkat NFAT-bla M1, carbachol, beta-lactamase ratio, 5 h; at 7.69 µM (top of the series)
How it was run: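 Jurkat cells with NFAT-driven β-lactamase reporter and co-expressed M1 receptor, stimulated with carbachol (final 1 uM, ~EC50), compound titration, 5 h at 37 °C. CCF4 loaded 1 h at RT; 460/530 nm ratio gave %activity and AC50.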

[14] = biological target: Cytochrome P450 2D6 (Homo sapiens) (UniProt P10635); experiment: qHTS Assay for Inhibitors and Substrates of Cytochrome P450 2D6 (AID 891); also: potency is read from the fitted curve at half-maximal effect; nearly all actives have a fitted effect of over 60% in size
Chain of Cytochrome P450 2D6 (Homo sapiens) (P10635 whole entry, looked up): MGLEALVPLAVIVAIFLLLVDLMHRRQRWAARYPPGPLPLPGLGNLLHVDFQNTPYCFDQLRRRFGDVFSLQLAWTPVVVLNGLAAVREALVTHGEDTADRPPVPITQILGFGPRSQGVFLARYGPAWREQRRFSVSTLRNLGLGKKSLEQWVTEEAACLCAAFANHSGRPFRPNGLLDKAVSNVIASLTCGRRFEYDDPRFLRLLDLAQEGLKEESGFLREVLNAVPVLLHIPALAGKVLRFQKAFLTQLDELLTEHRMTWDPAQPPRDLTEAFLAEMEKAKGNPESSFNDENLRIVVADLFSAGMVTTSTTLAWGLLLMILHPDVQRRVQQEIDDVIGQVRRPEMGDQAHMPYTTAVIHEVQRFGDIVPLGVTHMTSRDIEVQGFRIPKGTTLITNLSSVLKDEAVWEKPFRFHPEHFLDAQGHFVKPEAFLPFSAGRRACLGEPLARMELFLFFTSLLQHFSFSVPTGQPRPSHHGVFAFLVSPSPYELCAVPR
How it was run: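 Luminescent read-out of luciferin formed by 5 nM human CYP2D6 demethylating 30 uM Luciferin-ME EGE (Km level) over 60 min at room temperature after NADPH regeneration addition. Data normalized to full inhibition by 1.43 uM quinidine.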

[15] = qHTS Assay for Identification of Small Molecule Agonists for Hypoxia Response Element Signaling Pathway (AID 914; active = well fitted activation curve with a large enough effect in the signal ratio, with a control signal flat, not every such curve was filed as active; the % refers to the signal ratio; also: % of control where 0% means no effect); settings: ME-180 HRE-bla reporter, beta-lactamase ratio, CoCl2, 17 h; activation: stronger effect = higher value
How it was run: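 ME-180 cells carrying an HRE-driven beta-lactamase reporter were treated with compounds in a titration series plus an EC50 level of CoCl2 for 17 h at 37 degrees Celsius; CCF4 readout as the 460nm/530nm ratio gave AC50 values.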

[16] = biological target: DNA repair nuclease/redox regulator APEX1 (Homo sapiens) (UniProt P27695); experiment: qHTS Validation Assay for Inhibitors of the Human Apurinic/apyrimidinic Endonuclease 1 (APE1) (AID 1705)
How it was run: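 Read-out: TAMRA fluorescence (525 nm ex, 598 nm em) from cleavage of a quenched THF abasic-site duplex, 50 nM final; activity taken as intensity change between third and first of three reads 60 s apart.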

[17] = biological target: Endonuclease 4 (Escherichia coli (strain K12)) (UniProt P0A6C1); experiment: Counterscreen for APE1 Inhibitors: qHTS Validation Assay for Inhibitors of Endonuclease IV (AID 1708); also: % is scaled to controls: 0 for no effect and ±100 for the full control effect
How it was run: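 Read-out: fluorescence rise (ex 525/em 598 nm) from incision of a TAMRA/BHQ-2 double-stranded THF abasic-site substrate (50 nM), measured kinetically; third-minus-first read difference gave reaction progress. Enzyme 2 nM.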

[18] = qHTS for differential inhibitors of proliferation of Plasmodium falciparum line 7G8 (AID 1815);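 also: potency is read from the fitted curve at half-maximal effect; parasite growth measured after three days of incubation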
[19] = qHTS for differential inhibitors of proliferation of Plasmodium falciparum line GB4 (AID 1816); settings: Potency: Plasmodium falciparum GB4 proliferation inhibition;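 also: potency is read from the fitted curve at half-maximal effect; parasite growth measured after 72 h incubation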
[20] = qHTS for differential inhibitors of proliferation of Plasmodium falciparum line 3D7 (AID 1876); also: potency is read from the fitted curve at half-maximal effect
[21] = qHTS for differential inhibitors of proliferation of Plasmodium falciparum line D10 (AID 1877);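 also: potency is read from the fitted curve at half-maximal effect; parasites grown with compound for 72 h before DNA staining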
[22] = qHTS for differential inhibitors of proliferation of Plasmodium falciparum line W2 (AID 1883); settings: Potency: Plasmodium falciparum W2 proliferation inhibition;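 also: potency is read from the fitted curve at half-maximal effect; parasites grown with compound for 72 h before lysis and staining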
[23] = qHTS for differential inhibitors of proliferation of Plasmodium falciparum line HB3 (AID 1886); settings: Potency: Plasmodium falciparum HB3 proliferation inhibition;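 also: potency is read from the fitted curve at half-maximal effect; parasites grown with compound for 72 h before SYBR Green readout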
[24] = biological target: ATP-dependent DNA helicase Q1 (Homo sapiens) (UniProt P46063); experiment: qHTS Validation Assay for Inhibitors of RecQ-Like Dna Helicase 1 (RECQ1) (AID 2353);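 also: plate controls were DMSO vehicle for no effect and enzyme-free control for full effect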
How it was run: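 RECQ1T1 50 nM; forked duplex (20 bp + 30-nt ss tails) 200 nM, ATP 2 mM final; pH 8.0, 2 mM MgCl2, 2.5 ug/ml poly(dI-dC); 15 min compound preincubation; discontinuous kinetic read over 2 h at RT.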

[25] = biological target: RecQ-like DNA helicase BLM (Homo sapiens) (UniProt P54132); experiment: qHTS Validation Assay for Inhibitors of Bloom's syndrome helicase (BLM) (AID 2364);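 also: plate controls were DMSO vehicle for no effect and enzyme-free control for full effect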
How it was run: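 50 nM BLM preincubated 15 min at room temperature with compound in pH 8.0 Tris buffer containing 2.5 ug/ml poly(dI-dC); started with 200 nM TAMRA/BHQ-2 forked duplex and 2 mM ATP (final). Unwinding read as TAMRA fluorescence increase, two reads 2 h apart.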

[26] = Validation screen for inhibitors of Lassa infection (AID 463096; calls by dose curve; also: % is scaled to controls: 0 for no effect and ±100 for the full control effect)
[27] = Validation screen for small molecules that induce DNA re-replication in MCF 10A normal breast cells (AID 463097); also: 0% is about no effect; nearly all actives have a fitted effect of over 60% in size
How it was run: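 250 MCF 10A cells/well; compound pin-transferred; 48 hr, 37 C, 5% CO2; Hoechst 40 min; imaged 405/500-530 nm. Hits = more high-intensity nuclei.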

[28] = Quantitative high throughput screen for delayed death inhibitors of the malarial parasite plastid, 96 hour incubation (AID 488745); also: potency is read from the fitted curve at half-maximal effect; nearly all actives have a fitted effect of over 70% in size
How it was run: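 Luciferase-expressing P. falciparum, infected RBCs 2% Hct/0.1% parasitemia (final); 96 h cpd exposure, 37 C, 5% CO2; RPMI 1640 + 0.5% Albumax, bicarbonate, gentamycin. Readout: luminescence loss = growth inhibition.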

[29] = biological target: M-phase phosphoprotein 8 (Homo sapiens) (UniProt Q99549); experiment: qHTS Validation Assay for Inhibitors for MPP8 Chromodomain Interactions with Methylated Histone Tails (AID 488949); also: potency is read from the fitted curve at half-maximal effect; nearly all actives have a fitted effect of over 55% in size
Chain of M-phase phosphoprotein 8 (Homo sapiens) (Q99549 whole entry, looked up): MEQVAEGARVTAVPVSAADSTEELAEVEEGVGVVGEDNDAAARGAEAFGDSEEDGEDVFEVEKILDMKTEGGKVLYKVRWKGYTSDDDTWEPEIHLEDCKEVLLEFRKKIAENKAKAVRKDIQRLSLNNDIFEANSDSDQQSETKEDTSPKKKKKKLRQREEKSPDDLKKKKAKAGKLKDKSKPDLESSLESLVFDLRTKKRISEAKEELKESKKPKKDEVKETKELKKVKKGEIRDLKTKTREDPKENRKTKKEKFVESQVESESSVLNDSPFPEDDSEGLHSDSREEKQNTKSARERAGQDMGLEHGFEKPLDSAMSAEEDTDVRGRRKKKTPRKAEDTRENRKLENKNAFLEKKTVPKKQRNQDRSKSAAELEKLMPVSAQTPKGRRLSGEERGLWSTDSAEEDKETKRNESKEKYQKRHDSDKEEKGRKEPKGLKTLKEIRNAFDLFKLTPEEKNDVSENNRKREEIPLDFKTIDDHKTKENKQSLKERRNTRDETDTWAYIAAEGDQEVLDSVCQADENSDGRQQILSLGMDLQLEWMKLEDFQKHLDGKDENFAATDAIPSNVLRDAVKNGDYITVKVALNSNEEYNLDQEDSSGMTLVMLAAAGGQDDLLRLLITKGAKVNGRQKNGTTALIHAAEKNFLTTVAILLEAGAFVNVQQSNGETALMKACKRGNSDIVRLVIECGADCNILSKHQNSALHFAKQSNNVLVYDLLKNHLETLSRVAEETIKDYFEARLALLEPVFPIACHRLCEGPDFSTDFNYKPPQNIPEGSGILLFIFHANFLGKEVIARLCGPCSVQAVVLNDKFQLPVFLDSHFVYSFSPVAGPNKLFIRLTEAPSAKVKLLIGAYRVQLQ
How it was run: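 AlphaScreen read-out: streptavidin donor and nickel chelate acceptor beads (final 10 ug/mL), 30 min in the dark at RT. Complex of 50 nM MPP8 and 50 nM b-H3(1-18)K9me3 peptide had been exposed to compounds for 30 min beforehand.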

[30] = biological target: Thyrotropin receptor (Homo sapiens) (UniProt P16473); experiment: qHTS Assay for Antagonists of the Thyroid Stimulating Hormone Receptor (AID 488980); also: 0% is about no effect
Chain of Thyrotropin receptor (Homo sapiens) (P16473 whole entry, looked up): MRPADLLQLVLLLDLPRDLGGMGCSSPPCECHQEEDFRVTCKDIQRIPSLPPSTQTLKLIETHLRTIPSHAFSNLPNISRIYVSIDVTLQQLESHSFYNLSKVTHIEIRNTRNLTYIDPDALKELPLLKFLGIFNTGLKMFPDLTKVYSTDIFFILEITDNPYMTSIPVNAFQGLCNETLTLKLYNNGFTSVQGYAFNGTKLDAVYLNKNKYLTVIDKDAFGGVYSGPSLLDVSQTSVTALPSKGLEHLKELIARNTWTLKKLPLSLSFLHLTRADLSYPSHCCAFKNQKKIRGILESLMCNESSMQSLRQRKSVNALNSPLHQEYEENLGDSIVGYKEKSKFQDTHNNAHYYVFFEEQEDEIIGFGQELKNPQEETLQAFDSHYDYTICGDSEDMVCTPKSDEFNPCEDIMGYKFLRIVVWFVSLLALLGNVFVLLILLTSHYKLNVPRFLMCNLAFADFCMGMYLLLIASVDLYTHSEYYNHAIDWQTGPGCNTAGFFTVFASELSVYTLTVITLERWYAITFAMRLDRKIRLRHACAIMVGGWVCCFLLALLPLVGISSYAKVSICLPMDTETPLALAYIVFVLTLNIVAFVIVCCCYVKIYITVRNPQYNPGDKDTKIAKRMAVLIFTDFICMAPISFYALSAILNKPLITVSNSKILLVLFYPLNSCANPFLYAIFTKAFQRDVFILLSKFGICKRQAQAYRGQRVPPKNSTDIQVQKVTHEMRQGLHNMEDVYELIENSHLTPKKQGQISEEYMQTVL
How it was run: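 TSHR-HEK293 cells; 70 uM RO 20-1724 PDE inhibitor; compound + EC80 TSH (4 nM final); anti-cAMP cryptate antibody/cAMP-d2 in lysis buffer, 30 min RT; HTRF 665/620 nm read.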

[31] = biological target: Thyrotropin-releasing hormone receptor (Homo sapiens) (UniProt P34981); experiment: qHTS for Small Molecule Agonists and Allosteric Enhancers of Human TRH Receptor: Validation Screen for Agonists (AID 493127;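 active = calcium activation more than 3 SD above the typical response in the agonist read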;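 also: intracellular calcium rise by fluo-8 fluorescence before TRH EC20 addition; 0% is about no effect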); settings: TRH receptor agonist cell assay; at 2 µM; stronger effect = higher value
Chain of Thyrotropin-releasing hormone receptor (Homo sapiens) (P34981 whole entry, looked up): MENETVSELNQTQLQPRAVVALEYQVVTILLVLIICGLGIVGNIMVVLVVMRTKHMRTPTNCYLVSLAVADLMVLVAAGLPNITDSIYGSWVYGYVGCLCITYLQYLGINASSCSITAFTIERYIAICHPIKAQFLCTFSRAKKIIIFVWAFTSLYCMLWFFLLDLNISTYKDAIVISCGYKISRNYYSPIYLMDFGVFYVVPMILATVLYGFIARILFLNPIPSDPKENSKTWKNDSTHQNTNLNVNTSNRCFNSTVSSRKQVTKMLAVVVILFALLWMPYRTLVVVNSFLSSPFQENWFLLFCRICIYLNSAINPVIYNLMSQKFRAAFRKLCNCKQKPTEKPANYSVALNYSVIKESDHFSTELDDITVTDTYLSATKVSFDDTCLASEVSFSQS
How it was run: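 Read-out: intracellular calcium release measured kinetically by FDSS (fluo-8, ex 480/em 530 nm), 1 reading/s after a 10-cycle baseline. TRHR cells, 2000/well, cultured 18 h at 33.5C, dye-loaded at room temp. Compound-evoked positive calcium signal flags agonists.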

[32] = biological target: Galactokinase (Homo sapiens) (UniProt P51570); experiment: qHTS Validation Assay for Inhibitors of Human Galactokinase (GALK) (AID 493189); also: 0% is about no effect
How it was run: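 Luminescence from leftover ATP (Kinase-Glo Plus, 10 min) served as read-out after a 1 h room-temperature reaction of 5 nM GALK, 100 uM galactose and 35 uM ATP at pH8.0.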

[33] = biological target: Voltage-gated inwardly rectifying potassium channel KCNH2 (Homo sapiens) (UniProt Q12809); experiment: qHTS Assay for Small Molecule Inhibitors of the Human hERG Channel Activity (AID 588834);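 also: potency is read from the fitted curve at half-maximal effect; lower thallium flux fluorescence means stronger hERG block; nearly all actives have a fitted effect of over 50% in size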
How it was run: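 Thallium-flux (FluxOR) read-out on FDSS: fluorescence read 10 s before and 2 min after stimulation buffer. hERG-BacMam-transduced U2OS cells, compound exposure about 10 min. AC50 by standard Hill equation.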

[34] = measured here: cell count channel max response
[35] = measured here: lipid channel max response

CC(C)NC(=O)N1CCC2(CC1)CCN(C(=O)Oc1ccccc1)CC2
-12.1%: max response [9, 34]
-6.43%: max response [9, 35]
inactive: Potency [1] > 20 µM | outcome [2] | outcome [3] | Potency [4] > 46 µM | outcome [5] | Potency [6] | Potency [7] | activity change, negative = inhibition [9] 2.9% | outcome [10]
active: Potency [8] 25.1 µM

CC(C)CN1CC[C@@]2(CCCN(C(=O)Oc3ccccc3)C2)C1
inactive: Potency [1] > 20 µM | Potency [11] > 11.4 µM | outcome [2] | activity change, negative = inhibition [13] -1.09% | Potency [4] > 46 µM | outcome [5] | Potency [6] | Potency [8] | activation [15] -4.64% | outcome [10]
active: Potency [12] 15.8 µM | Potency [14] 6.31 µM

O=C(Nc1ccccc1)N1CC[C@@]2(CCCNC2)C1
inactive: outcome [2] | activity change, negative = inhibition [13] 19.4% | Potency [4] > 46 µM | Potency [6] | activity change, negative = inhibition [9] -3.27% | outcome [10]
4.57%: max response [9, 34]
3%: max response [9, 35]

CCCN1CCc2cc(O)cc3c2C1Cc1ccc(O)c(O)c1-3 (stereo unspecified)
active: Potency [18] 5.01 µM | Potency [19] 3.16 µM | Potency [20] 2.51 µM | Potency [21] 3.98 µM | Potency [22] 3.55 µM | Potency [23] 3.55 µM | Potency [28] 3.29 µM | Potency [29] 31.6 µM | Potency [33] 7.08 µM
inactive: Potency [16] | Potency [17] | outcome [24] | outcome [25] | Potency [26] | Potency [27] | outcome [30] | activation [31] 0.375% | outcome [32] | outcome [10]
